Assay outcomes as filed in PubChem.
CHRM1 PAM: human M1 muscarinic receptor positive allosteric modulators, primary screen, CHO-K1 cells, Fluo-8 calcium fluorescence, 1536-well | Muscarinic acetylcholine receptor M1 (Homo sapiens), P11229 | CHO-K1 hM1, ACh EC20; 0% = ACh EC20, 100% = maximal ACh | activation, % at 3 µM | 360,000 tested, 0.088% active; in the data active = activation above about 19%, passing the limit was not always enough
Target sequence (P11229 whole entry, looked up): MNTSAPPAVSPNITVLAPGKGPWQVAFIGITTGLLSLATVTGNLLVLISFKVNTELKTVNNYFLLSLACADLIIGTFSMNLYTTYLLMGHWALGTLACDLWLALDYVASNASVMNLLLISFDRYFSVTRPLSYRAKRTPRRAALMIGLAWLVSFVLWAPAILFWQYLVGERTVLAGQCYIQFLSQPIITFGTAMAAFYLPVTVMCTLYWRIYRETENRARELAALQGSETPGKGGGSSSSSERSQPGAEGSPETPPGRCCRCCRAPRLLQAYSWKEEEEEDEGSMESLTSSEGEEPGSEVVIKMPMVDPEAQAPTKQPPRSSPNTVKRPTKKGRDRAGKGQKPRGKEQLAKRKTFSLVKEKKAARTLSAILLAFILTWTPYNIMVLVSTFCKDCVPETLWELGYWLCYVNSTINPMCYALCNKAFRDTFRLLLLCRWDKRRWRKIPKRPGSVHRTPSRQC
CHO-K1 Ca ag: counter-screen for M1 agonists: effect in parental CHO-K1 cells; Fluo-8 calcium fluorescence; scaled to maximal ATP response, vehicle zero; activation, % at 3 µM; 360,000 tested, 0.48% active; AID 602248, 2012; in the data active = activation above about 15%;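 note: untransfected CHO-K1 host cells lacking M1 receptor as counterscreen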
M1 ag: human M1 muscarinic receptor agonists, primary screen, Fluo-8 calcium fluorescence, CHO-K1 cells, HTS | CHO-K1 hM1, agonist mode; 0% DMSO, 100% acetylcholine EC100 | activation, % at 3 µM | 360,000 tested, 0.33% active | AID 588814, 2011;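 active = activation above the run's mean compound activation plus 3 SD, cut at about 16% in these data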;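 note: peak over basal fluorescence ratio within a 140 s kinetic read after compound addition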
CHO-K1 Ca antag: M1 antagonist counterscreen hit in parental CHO-K1 cells; ATP-induced calcium, Fluo-8 fluorescence; AID 602250; inhibition, % at 3 µM; 360,000 tested, 0.6% active;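 active = inhibition above a per-plate cutoff, the plate's mean sample inhibition plus 3 SD, cut at about 24% in these data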
CHRM1 antagonist: human M1 muscarinic receptor antagonists, primary screen, CHO-K1 cells, Fluo-8 calcium fluorescence, 1536-well | Muscarinic acetylcholine receptor M1 (Homo sapiens), P11229 | 360,000 tested, 1.3% active | inhibition, % at 3 µM | CHO-K1 hM1, ACh EC80 antagonist | AID 588852, 2011;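 active = percent inhibition above its own plate's cutoff, namely the mean of that plate's compound wells plus 3 SD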;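 note: peak over basal fluorescence ratio during 140 s after agonist addition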
M1 PAM parental: nonselective calcium activators in parental CHO-K1 cells, primary screen, counter-screen for M1 PAM project, cell-based, Fluo-8 calcium fluorescence, full deck, 1536-well; ATP EC20; 0% at ATP EC20, 100% at ATP max; activation, % at 3 µM; 360,000 tested, 0.02% active; AID 602247, 2012;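 active = activation above the run cutoff, the mean activation of all test compounds plus 3 SD, cut at about 40% in these data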;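 note: peak over basal fluorescence ratio in a 140 s read after ATP addition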
A number is an active result; n = inactive; x = not tested or not shown. Shown are actives, neighbours in structure and some others; about 2.3% of the full set was active somewhere.

SMILES | CHRM1 PAM | CHO-K1 Ca ag | M1 ag | CHO-K1 Ca antag | CHRM1 antagonist | M1 PAM parental
CC[n+]1c(-c2ccc(C)cc2)csc1Nc1c(C)n(C)n(-c2ccccc2)c1=O | n | n | n | n | 35.2 | n
COc1ccc(-c2ccc(SCC(=O)Nc3nccs3)nn2)cc1OC | n | n | n | n | 35 | n
CCCCCCCCCn1c2c(c(=N)c3c1CCC3)CCC2 | n | n | n | n | 31 | n
COc1ccc(CNC(=O)COC(=O)c2ccc(OCC3CCCO3)cc2)cc1 (stereo not drawn) | n | n | n | n | n | n
Cc1nc2nc(SCC(=O)NCCCN3CCCCCC3)nn2c(C)c1Cc1ccccc1Cl | n | n | n | n | 100 | n
C#CC[N+]1(CC#Cc2ccccc2)CCCCC1 | n | n | n | n | n | n
Cc1nnsc1-c1nnc(SCC(=O)c2ccccc2)n1C1CC1 | n | n | n | n | n | n
Cc1cccc2sc(N(CCN(C)C)C(=O)C3CCN(S(=O)(=O)c4cccs4)CC3)nc12 | n | n | n | n | n | n
O=C(CSc1nc2ccccc2o1)Nc1ccc(N2CCOCC2)c(Cl)c1 | n | n | n | 28 | n | n
CC1c2cc3c(cc2CCN1CC(=O)Nc1ccccc1)OCCCO3 (stereo not drawn) | n | n | n | n | 33 | n
COc1cc(NC(=O)c2ccco2)c(OC)cc1NC(=O)Nc1ccccc1Cl | n | n | n | n | 30.4 | n
CCCCn1c(N)c(N(CCOC)C(=O)c2cc(C)oc2C)c(=O)[nH]c1=O | n | n | n | 24 | n | n
COc1cc(C(=O)NC(=S)Nc2ccc3c(c2)OCO3)cc(OC)c1OC | n | n | n | n | n | n
O=C(Nc1cccc(Cl)c1)c1ccccc1NC(=O)C1CCCCC1C(=O)O (stereo not drawn) | n | n | n | n | n | n
O=C(NCCc1ccccc1)c1ccc(Cl)cc1[N+](=O)[O-] | n | n | n | n | n | n
c1ccc(CN2CCC(N3CCN(Cc4ccc5c(c4)OCO5)CC3)CC2)cc1 | n | n | n | n | n | n
Cc1ccc2nc(SCC(=O)Nc3cccc([N+](=O)[O-])c3)[nH]c2c1 | n | 16 | n | n | n | n
CCc1[nH]nc(C(=O)N2CCCC(C(=O)c3cccc(C(F)(F)F)c3)C2)c1C (stereo not drawn) | n | 15 | n | n | n | n
O=C(O)CNC(=O)c1ccccc1F | n | n | n | n | n | n
O=C(Nc1cccc(OC(=O)c2ccc(Br)o2)c1)c1ccccc1 | n | n | n | n | n | n
c1cc2c(cc1CN1CCN(C3CCCCCC3)CC1)OCO2 | n | n | n | n | 64 | n
COc1ccc(CNC(=O)c2ccc(N(C)S(=O)(=O)c3ccc(C)cc3)cc2)cc1 | n | n | n | 25 | n | n
COc1ccc(C(C)(NC(C)=O)c2nc(/C=C/c3ccccc3)cs2)cc1 (stereo not drawn) | n | n | n | 32 | n | n
COc1ccccc1CCN1CCCC(CN(C)C(=O)c2ccoc2)C1 (stereo not drawn) | n | n | n | n | 44 | n
CC1CC(=O)N(CC(=O)Nc2ccccc2F)c2ccccc2S1(=O)=O (stereo not drawn) | n | n | n | n | n | n
SMILES | CHRM1 PAM | CHO-K1 Ca ag | M1 ag | CHO-K1 Ca antag | CHRM1 antagonist | M1 PAM parental
CCc1ccc(N=C2NC(=O)/C(=C/c3cc(OC)c(O)c(OC)c3)S2)cc1 | n | n | n | n | n | n
FC(F)(F)c1ccc2c(c1)n(Cc1ccccc1)c1[n+]2CCCCC1 | n | n | n | n | 49 | n
CN(CC(=O)Nc1ccc(F)c(F)c1F)C(=O)C1(c2ccccc2)CC1 | n | n | n | 24.5 | n | n
O=C(c1cc(-c2ccccc2Cl)on1)N1CCN(C(=O)c2ccco2)CC1 | n | n | n | n | n | n
CCCN(C)C[C@@H]1Oc2ncc(Br)cc2C(=O)N([C@@H](C)CO)C[C@H]1C | n | n | n | n | n | n
CCn1nc(C(=O)N2CCN(Cc3nc4ccccc4s3)CC2)c2ccccc2c1=O | n | n | n | n | 38 | n
CN(CCc1ccccc1)C(c1ccnc2ccccc12)c1nnnn1-c1ccc2c(c1)OCCO2 (stereo not drawn) | x | n | x | 26 | x | n
Cc1ccc(-c2nn(-c3ccccc3)cc2C(=O)Nc2ccc(C)c(S(=O)(=O)N3CCOCC3)c2)cc1 | n | n | n | 24 | n | n
COc1ccc(C(CCN(Cc2ccc(OC)c(OC)c2)C(C)=O)C(C)C)cc1 (stereo not drawn) | n | n | n | n | n | n
C=CCN1C(=O)/C(=C/C=C2/N(CC)c3ccc(S(=O)(=O)N(C)C)cc3N2CC)SC1=S | n | n | 17 | n | n | n
CC12CCC(=O)N1C(C(=O)N1CCN(c3ccc(C(F)(F)F)cc3[N+](=O)[O-])CC1)CS2 (stereo not drawn) | n | n | n | n | n | n
COc1ccc(NC(=O)/C(C#N)=C/c2ccc(Br)o2)cc1 | n | n | n | n | n | n
O=Cc1cc(Cl)ccc1OCCN1CCC(Cc2ccccc2)CC1 | n | n | n | n | 55 | n
O=C(NCC(c1ccco1)N1CCCC1)c1ccc(S(=O)(=O)Nc2ccc(F)cc2)cc1 (stereo not drawn) | n | n | n | n | 50 | n
CC(=O)c1c(C)[nH]c(C(=O)COc2cc(C)ccc2C(C)C)c1C | n | n | n | n | 36 | n
CC(=O)c1ccc(NC(=S)NCCc2cccc(Cl)c2)cc1 | n | 15 | n | n | n | n
COc1cc(C(=O)Nc2ccc(Oc3ncnc4sc(-c5ccccc5)cc34)cc2)cc(OC)c1OC | n | n | n | n | n | n
CCOC(=O)C1CCCN(C(=O)CSc2nc(C)cc(C)n2)C1 (stereo not drawn) | n | n | 38 | n | n | n
Cc1cccc(N2CCN(C(=O)C3CCN(S(=O)(=O)c4cccc5nsnc45)CC3)CC2C)c1 (stereo not drawn) | n | n | n | n | 25 | n
